In experiment [1] the target is Alpha-galactosidase A (Homo sapiens) (UniProt P06280). Description: Counterscreen for Glucocerebrosidase Inhibitors: qHTS Assay for Human alpha-Galactosidase at pH 4.5 (AID 992). Note: 0% is about no effect. In outline:
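Human enzyme (2 nM) with 80 uM 4-methylumbelliferyl alpha-D-galactopyranoside in 50 mM citric acid, 0.005% Tween-20, pH 4.5, 20 min at room temperature. Compounds 0.7 nM–77 uM; fluorescence Ex 365/Em 440 after pH 10 stop; AC50 from Hill fits.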

The target in experiment [2] is alpha-glucosidase (Oryza sativa, rice) (UniProt Q653V4). The experiment in a line: Counterscreen for Glucocerebrosidase Inhibitors: qHTS Assay for Rice alpha-Glucosidase at pH 5.0 (AID 997).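 Note: 0% = full activity with enzyme and -100% = basal without enzyme.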 In outline: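 Rice alpha-glucosidase (4 nM final) with 400 uM 4-methylumbelliferyl-alpha-D-glucopyranoside in citrate buffer pH 5.0, 20 min at room temperature, stopped at pH 10; fluorescence 365/440 nm, compounds 0.7 nM–77 uM, AC50 from Hill fits.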

The nature of experiment [3]: qHTS Assay for Lipid Storage Modulators (AID 1519; calls by dose curve; for activity change, negative = inhibition: % is set by controls: 0 for no effect and ±100 for the full control effect). The following applies: Drosophila S3 cells, BODIPY lipid droplet/cell ratio, laser cytometry, cells loaded with oleic acid. In outline: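 Cells seeded at 5,000 per well were treated with compounds over a concentration series and loaded with oleic acid (400 uM, as added). Lipid droplet fluorescence (488 nm excitation, 500-530 nm channel) was read by laser-scanning cytometry and normalized to 20 uM Triacsin C.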

Experiment [4] in a line: Counterscreen for APE1 Inhibitors: Fluorescent Dye Displacement Validation Assay (AID 1707).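 Note: plate controls were ThO with dsDNA and no compound for no effect and ThO without dsDNA for full effect.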 In outline:
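Thiazole Orange (250 nM) bound to 50 nM TAMRA-labelled dsDNA with tetrahydrofuran abasic site; displacement by DNA-binding compounds lowers fluorescence. Buffer 50 mM Tris-HCl pH 7.5, 50 mM NaCl, 2 mM MgCl2, 0.01% Tween-20; endpoint read at 480/540 nm.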

Experiment [5] has as its target Endonuclease 4 (Escherichia coli (strain K12)) (UniProt P0A6C1). Description: Counterscreen for APE1 Inhibitors: qHTS Validation Assay for Inhibitors of Endonuclease IV (AID 1708). Note: % is set by controls: 0 for no effect and ±100 for the full control effect. In outline:
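2 nM enzyme was preincubated with compounds for 15 min at room temperature in 50 mM Tris-HCl pH 7.5, 50 mM NaCl, 2 mM MgCl2, 1 mM DTT, 0.01% Tween-20. 50 nM THF-abasic TAMRA/BHQ-2 duplex substrate started the reaction.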

Experiment [6] can be described thus: qHTS for differential inhibitors of proliferation of Plasmodium falciparum line 7G8 (AID 1815).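 For activity change, negative = inhibition: plate controls were vehicle wells for no effect and reference inhibitor wells for full effect.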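 Note: parasite growth measured after three days of incubation.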 Note: potency is the fitted concentration of half-maximal effect.
The nature of experiment [7]: qHTS for differential inhibitors of proliferation of Plasmodium falciparum line GB4 (AID 1816).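 For activity change, negative = inhibition: 0% = vehicle DMSO and -100% = reference inhibitor.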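 Note: parasite growth measured after 72 h incubation.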 Note: potency is the fitted concentration of half-maximal effect. To be noted: Potency: Plasmodium falciparum GB4 proliferation inhibition.
Experiment [8] can be described thus: qHTS for differential inhibitors of proliferation of Plasmodium falciparum line 3D7 (AID 1876). Note: potency is the fitted concentration of half-maximal effect.
The nature of experiment [9]: qHTS for differential inhibitors of proliferation of Plasmodium falciparum line D10 (AID 1877).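 For activity change, negative = inhibition: plate controls were vehicle wells for no effect and reference inhibitor wells for full effect.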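 Note: parasites grown with compound for 72 h before DNA staining.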 Note: potency is the fitted concentration of half-maximal effect.
Experiment [10] can be described thus: qHTS for differential inhibitors of proliferation of Plasmodium falciparum line W2 (AID 1883).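 For activity change, negative = inhibition: 0% = vehicle wells and -100% = control inhibitor wells.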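 Note: parasites grown with compound for 72 h before lysis and staining.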 Note: potency is the fitted concentration of half-maximal effect. To be noted: Potency: Plasmodium falciparum W2 proliferation inhibition.
Experiment [11] deals with DNA repair nuclease/redox regulator APEX1 (Homo sapiens) (UniProt P27695). The experiment in a line: qHTS Validation Assay for Inhibitors of the Human Apurinic/apyrimidinic Endonuclease 1 (APE1) (AID 1705;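 note: TAMRA fluorescence gain over two minutes as APE1 cuts a quenched THF abasic duplex; % is set by controls: 0 for no effect and ±100 for the full control effect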). In outline: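 Fluorogenic double-stranded THF abasic-site substrate (5'-TAMRA/3'-BHQ-2), 50 nM final. Enzyme preincubated with compound 15 min at room temperature, then substrate added. Kinetic fluorescence (ex 525/em 598 nm) read three times at 60 s intervals; activity taken as third-minus-first read difference.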

Experiment [12] in a line: qHTS for differential inhibitors of proliferation of Plasmodium falciparum line Dd2 (AID 1882).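 For activity change, negative = inhibition: compound exposure of 72 h on infected erythrocytes; plate controls were DMSO vehicle for no effect and 0.29 µM artemisinin for full effect.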 Note: nearly all actives have a fitted effect of over 65% in size. Note: potency is the fitted concentration of half-maximal effect. The following applies: Potency: Plasmodium falciparum Dd2 proliferation inhibition. In outline: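 SYBR Green I DNA fluorescence read-out, ex 485/em 535 nm. Signals were normalized to 0.29 uM artemisinin and DMSO wells, then corrected using vehicle-only plates flanking each stack. Parasite growth ran 72 h in erythrocytes before lysis.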

The nature of experiment [13]: Cell Viability - LYMP2-014 (AID 983).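 Note: plate controls were DMSO only for no effect and 92 µM tetraoctylammonium bromide for full effect; nearly all actives have a fitted effect of over 50% in size.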 In outline:
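Decrease in intracellular ATP after 24 hr treatment at 37 C, measured by luciferase luminescence, indicated cytotoxicity. Concentration-response data were fitted with the standard Hill equation to give AC50.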

Experiment [14] in a line: Cell Viability - LYMP2-016 (AID 984).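 Note: cells exposed to compound for 24 hours at 37 °C; % is set by controls: 0 for no effect and ±100 for the full control effect; nearly all actives have a fitted effect of over 55% in size.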 In outline: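 Human lymphoblastoid LYMP2-016 cells, 2500 per well, treated with compounds for 24 h at 37 C. Viability read as intracellular ATP by CellTiter-Glo luminescence after 30 min at room temperature; AC50 from Hill fits of concentration-response.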
Experiment [15] can be described thus: Cell Viability - LYMP2-018 (AID 985).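 Note: compound exposure lasted 24 hr at 37 °C; nearly all actives have a fitted effect of over 50% in size.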 Note: potency is the fitted concentration of half-maximal effect. In outline: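 Acute cytotoxicity is scored as a concentration-dependent drop in intracellular ATP after 24 hr exposure of the lymphoblastoid line in complete culture medium, measured by luciferase luminescence. Potency is expressed as AC50 from Hill modelling.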
A short description of experiment [16]: Cell Viability - LYMP2-026 (AID 989). Note: % is set by controls: 0 for no effect and ±100 for the full control effect; nearly all actives have a fitted effect of over 50% in size. In outline: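 Concentration-dependent loss of intracellular ATP in human lymphoblastoid cells after 24 hr at 37 C, quantified by luciferase luminescence. AC50 derived from standard Hill equation.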
Experiment [17] in a line: Cell Viability - LYMP1-002 - Assay at 24 hr (AID 993). Note: % is set by controls: 0 for no effect and ±100 for the full control effect. In outline: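 qHTS, LYMP1-002 lymphoblastoid, 24 h cpd, 37 C, CellTiter-Glo ATP luminescence; AC50 via Hill eq.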
A short description of experiment [18]: Cell Viability - LYMP1-002 - Assay at 40 hr (AID 994). Note: nearly all actives have a fitted effect of over 60% in size. Note: potency is the fitted concentration of half-maximal effect. In outline:
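Viability in the human lymphoblastoid line was measured as intracellular ATP via CellTiter-Glo after 40 hr compound exposure. Tetraoctylammonium bromide served as positive control.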

The nature of experiment [19]: Cell Viability - LYMP2-022 (AID 987). Note: potency is the fitted concentration of half-maximal effect; nearly all actives have a fitted effect of over 55% in size. In outline: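 Acute toxicity in a human lymphoblastoid line is scored as decreased intracellular ATP after 24 hr compound treatment at 37 C. ATP is measured by CellTiter-Glo luminescence; curves are fitted with the Hill equation to give AC50.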
Setting [20] is: measured here: cell count channel max response.
The mark [21] stands for this setting: measured here: lipid channel max response.

“And” between values parts separate entries of the source, which are not always exact repeats. Identical values can stand only once. Records with an inconclusive call do not appear. The source made the active and inactive calls. Unless noted, calls come from the whole dose curve; as a rule, active = well fitted curve in the direction sought with a large enough effect; inconclusive = small, poorly fitted or top-dose-only effect, or another doubt; inactive = no such curve, though single readings can be large; an effect the other way counts as inactive or inconclusive.

Chain of Alpha-galactosidase A (Homo sapiens) (P06280 whole entry, looked up): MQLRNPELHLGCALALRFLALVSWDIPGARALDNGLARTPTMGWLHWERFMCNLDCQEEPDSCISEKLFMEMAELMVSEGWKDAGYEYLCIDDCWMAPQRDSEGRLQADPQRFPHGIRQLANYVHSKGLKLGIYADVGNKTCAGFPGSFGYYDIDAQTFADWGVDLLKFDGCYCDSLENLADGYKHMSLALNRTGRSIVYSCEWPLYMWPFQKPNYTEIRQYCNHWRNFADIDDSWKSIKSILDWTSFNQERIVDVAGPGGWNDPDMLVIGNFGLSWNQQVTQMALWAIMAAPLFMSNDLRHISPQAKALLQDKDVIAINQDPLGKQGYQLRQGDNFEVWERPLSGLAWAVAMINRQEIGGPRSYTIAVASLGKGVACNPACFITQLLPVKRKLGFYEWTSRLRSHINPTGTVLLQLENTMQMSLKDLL
Chain of DNA repair nuclease/redox regulator APEX1 (Homo sapiens) (P27695 whole entry, looked up): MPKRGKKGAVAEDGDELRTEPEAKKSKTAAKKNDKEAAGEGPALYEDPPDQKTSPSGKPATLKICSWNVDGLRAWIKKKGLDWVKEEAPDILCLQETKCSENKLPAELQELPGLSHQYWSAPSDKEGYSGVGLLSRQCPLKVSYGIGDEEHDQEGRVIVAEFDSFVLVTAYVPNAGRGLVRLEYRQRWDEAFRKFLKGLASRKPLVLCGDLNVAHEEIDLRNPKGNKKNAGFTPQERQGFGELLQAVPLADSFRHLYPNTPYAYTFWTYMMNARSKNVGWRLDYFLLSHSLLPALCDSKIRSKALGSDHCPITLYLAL

Take `CC(C)[N+](C)(CCOC(=O)C1c2ccccc2Oc2ccccc21)C(C)C`: the molecule was called inactive in [1], in experiment [2] and in experiment [4]. Besides, the activity change, negative = inhibition in experiment [3] (at 25.7 µM (top of the series)) was 0.9% (inactive). Moreover, the max response in experiment [3] (setting [20]) is -9.66%; in experiment [3] (setting [21]) it was -8.2%. Further, the Potency result in experiment [5] was “inactive”. Also, the Potency is 12.6 µM (active) in experiment [6]; 10 µM (active) in [7]; 3.98 µM (active) in experiment [8]; 11.2 µM (active) in experiment [9]; 8.91 µM (active) in experiment [10].
Regarding `Cc1nc2sccn2c(=O)c1CCN1CCC(=C(c2ccc(F)cc2)c2ccc(F)cc2)CC1`, the outcome in [1], in [2] and in experiment [4] was inactive. The activity change, negative = inhibition in experiment [3] (at 57.5 µM (top of the series)) is -1.04% (inactive). Besides, the max response in [3] (setting [20]) came out at 26.4%; in experiment [3] (setting [21]), 25.6%. Also, the Potency entry in [11] and in experiment [5] was “inactive” throughout. Besides, the Potency is 7.08 µM (active) in experiment [6]; 10 µM (active) in [7]; 11.2 µM (active) in experiment [8]; 10 µM (active) in experiment [9]; 7.94 µM (active) in experiment [12]; 10 µM (active) in [10].
Turning to `OC(CCN1CCCCC1)(c1ccccc1)C1CCCCC1` (centres undefined), the activity change, negative = inhibition in experiment [3] (at 57.5 µM (top of the series)) was 1.74% (inactive). The max response in [3] (setting [20]) was -10.4%; in experiment [3] (setting [21]), -6.71%. Moreover, the Potency result in [11] and in experiment [5] was “inactive” each time. Further, the molecule was called inactive in [4]. Moreover, the Potency was 10 µM (active) in [7]; 10 µM (active) in [8]; 12.6 µM (active) in experiment [9]; 3.55 µM (active) in experiment [12]; 3.16 µM (active) in [10].
As for `CCCN(CCC)C(=O)C(CCC(=O)O)NC(=O)c1ccccc1` (centres undefined), the activity change, negative = inhibition in experiment [3] (at 57.5 µM (top of the series)) was 2.72% (inactive). The max response is 19.5% in experiment [3] (setting [20]) and 23.3% in experiment [3] (setting [21]). Moreover, the Potency entry in experiment [11], in experiment [6], in [7], in experiment [8], in [9] and in experiment [12] was “inactive” in each case. Further, the Potency result in experiment [10] was “inactive”. The result in [4] was inactive.
As to `CN1CCN(CC(=O)N2c3ccccc3C(=O)Nc3cccnc32)CC1`, the result in experiment [1], in experiment [2] and in [4] was inactive. Moreover, the activity change, negative = inhibition was 1.33% (inactive) in experiment [3] (at 25.7 µM (top of the series)); 2.91% (inactive) and 6.38% (inactive) and 1.02% (inactive) in experiment [3] (at 57.5 µM (top of the series)). In addition, the Potency entry in [11], in [5], in experiment [6], in [7], in experiment [8] and in experiment [12] was “inactive” each time. Further, the Potency entry in experiment [10] was “inactive”.
In the case of `COc1ccc(CN(CCN(C)C)c2ccccn2)cc1`, the result in experiment [13], in experiment [14], in experiment [16], in experiment [1], in experiment [17] and in experiment [2] was inactive. For the same molecule, the molecule was classed as inactive in experiment [4]. Moreover, the Potency result in experiment [15], in experiment [18], in [11], in [5], in experiment [8] and in experiment [9] was “inactive” throughout. Moreover, the activity change, negative = inhibition in experiment [3] (at 25.7 µM (top of the series)) is 1.57% (inactive); in experiment [3] (at 57.5 µM (top of the series)), 2.66% (inactive) and 4.86% (inactive) and -0.667% (inactive). Also, the max response in [3] (setting [20]) is 5.42% [middle of 4 runs]. The Potency in experiment [7] is 8.91 µM (active); in [10], 5.62 µM (active).
For `Nc1ncn([C@@H]2O[C@H](CO)[C@@H](O)[C@H]2O)c(=O)n1`, the Potency in experiment [15] is 7.94 µM (active); in experiment [19] it was 15.8 µM (active); in experiment [18], 15.8 µM (active). Besides, the call in [1], in [2] and in experiment [4] was inactive. Moreover, the Potency result in experiment [11], in experiment [5], in experiment [6], in experiment [7], in experiment [8] and in experiment [9] was “inactive” each time. Further, the Potency result in [12] and in [10] was “inactive” in each case.
Turning to `CO[C@@]1(NC(=O)CSCC#N)C(=O)N2C(C(=O)O)=C(CSc3nnnn3C)CS[C@@H]21`, the activity change, negative = inhibition in experiment [3] (at 57.5 µM (top of the series)) was 0.161% (inactive). For the same molecule, the max response in [3] (setting [20]) was -28.1%; in [3] (setting [21]), -28.4%. The Potency entry in experiment [11], in experiment [6], in [7], in experiment [8], in [9] and in [12] was “inactive” each time.
In the case of `CCN1CCc2nc(N)oc2CC1`, the molecule was classed as inactive in [1] and in [2]. Also, the activity change, negative = inhibition in experiment [3] (at 57.5 µM (top of the series)) was 0.659% (inactive). Besides, the max response was -8.22% in [3] (setting [20]) and -7.55% in [3] (setting [21]). Moreover, the Potency entry in experiment [11], in [5], in [6], in experiment [7], in experiment [8] and in experiment [9] was “inactive” each time. The Potency result in [12] and in experiment [10] was “inactive” throughout.

(Values after PubChem BioAssay (NCATS).)
